Tb PYK inh: inhibitors of Trypanosoma brucei pyruvate kinase | Q57TT1 | TbPYK enzyme, Kinase-Glo Plus ATP luminescence, 45 min | Potency, µM (top dose mostly 76.8 µM), hits mostly inhibitors | 410,000 compounds, 0.12% hits | AID 624173; note: nearly all actives have a fitted effect of over 50% in size
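Luminescent Kinase-Glo Plus end-point after 45 min room-temperature reaction of T. brucei pyruvate kinase started with 130 uM ADP (final). Buffer TEA 50 mM pH 7.2 with KCl, MgCl2, BSA, Tween-20; titration-based qHTS with fitted concentration-effect curves.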
RE007 growth inh: less growth of the S. pombe RE007 Vpr strain; AID 651644; Potency, µM (doses to about 92.2 µM), most hits filed as inhibitors; S. pombe RE007 Vpr strain, BacTiter-Glo ATP luminescence, 24 h; 360,000 compounds, 0.21% hits; active = well fitted falling curve with a large enough effect; inconclusive = small, poorly fitted or top-dose-only effect; inactive = no such curve, though single readings can be large or run the other way; note: nearly all actives have a fitted effect of over 50% in size
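Fission yeast RE007 carrying one integrated HIV-1 vpr copy, seeded at OD 0.01 in PMG+AL medium with 23 nL pinned compound. Grown 24 h at 30 degrees; viability read by BacTiter-Glo luminescence after 5 min.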
Giardia FBPA inh: Giardia lamblia aldolase inhibition; purified Giardia FBPA; Potency, µM (series often up to 59.6 µM), most hits filed as inhibitors; 290,000 compounds, 0.71% hits; AID 2451; note: nearly all actives have a fitted effect of over 55% in size
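40 nM FBPA preincubated 10 min at RT with compound (up to 57.5 uM final), then substrate plus GAPDH/TPI/NAD/arsenate coupling and diaphorase/resazurin added. Fluorescence read after 20 min at RT, 525/598 nm.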
CHX counter: affects cycloheximide protein synthesis inhibition readout, counter-screen. 300,000 compounds, 12% hits. max response, %. AID 2314. cell reporter, cycloheximide protein synthesis inhibition counterscreen; in the data active = max response mostly above about 13%, no sharp cut-off; inactive = mostly below about 14%; note: read at 38.3 µM for the half of the compounds with a filed dose
LmPK inhibitor: LmPK (Leishmania mexicana) enzyme inhibition. AID 1721. 290,000 compounds, 0.37% hits. purified LmPK, Kinase-Glo ATP luminescence, 1 h. Potency, µM (doses to about 57.5 µM), usual class: inhibitors. Q27686
Target sequence (Q27686 whole entry, looked up): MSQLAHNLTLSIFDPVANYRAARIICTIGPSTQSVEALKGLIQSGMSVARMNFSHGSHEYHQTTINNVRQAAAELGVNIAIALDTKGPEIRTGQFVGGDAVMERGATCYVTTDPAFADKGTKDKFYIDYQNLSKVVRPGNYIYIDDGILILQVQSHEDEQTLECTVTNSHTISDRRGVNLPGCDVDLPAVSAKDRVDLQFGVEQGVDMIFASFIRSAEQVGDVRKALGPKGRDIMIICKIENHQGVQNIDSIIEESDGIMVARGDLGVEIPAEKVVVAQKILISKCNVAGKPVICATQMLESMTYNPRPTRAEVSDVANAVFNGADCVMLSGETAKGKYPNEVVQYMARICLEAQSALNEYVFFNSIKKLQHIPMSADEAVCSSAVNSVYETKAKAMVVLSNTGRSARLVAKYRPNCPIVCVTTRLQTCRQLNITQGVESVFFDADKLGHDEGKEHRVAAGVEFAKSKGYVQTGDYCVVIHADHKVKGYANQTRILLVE
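Purified LmPK (0.1 nM) converted ADP (0.1 mM) to ATP with PEP (0.5 mM) in imidazole buffer pH 7.2 with KCl and MgCl2, 1 h at room temperature. ATP was read by Kinase-Glo luminescence; data normalized to uninhibited and no-enzyme controls.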
Shiga toxin inh: Shiga toxin inhibition | Vero cells, Shiga toxin protein synthesis inhibition reporter | inhibition, % at 38.7 µM | 290,000 compounds, 9.2% hits; in the data active = inhibition mostly above about 28%, no sharp cut-off; inactive = mostly below about 43%
A number is an active result. The sample as a whole holds a higher share of hits than the screen did. Unless noted, calls come from the whole dose curve; as a rule, active = well fitted curve in the direction sought with a large enough effect; inconclusive = small, poorly fitted or top-dose-only effect, or another doubt; inactive = no such curve, though single readings can be large; an effect the other way counts as inactive or inconclusive.

CC(C)c1ccc2oc(-c3cc(NC(=O)c4cccnc4)ccc3Cl)nc2c1 was read as Tb PYK inh inactive.
Screening Cc1oc(-c2ccc(C(=O)Nc3cc(F)ccc3F)cc2)nc1COc1ccccc1 returned Tb PYK inh inactive.
For Fc1cccc(/C=N/Nc2ccc(Cl)nn2)c1 the results were Tb PYK inh inactive, RE007 growth inh inactive, Giardia FBPA inh inactive, CHX counter 41.5, LmPK inhibitor inactive and Shiga toxin inh inactive.
For CC1CC(C)CN(c2oc(-c3ccco3)nc2C#N)C1 (centres undefined) the results were Tb PYK inh inactive, RE007 growth inh inactive, Giardia FBPA inh inactive, CHX counter 13.2, LmPK inhibitor inactive and Shiga toxin inh inactive.
Cc1ccc(S(=O)(=O)N2CCC(C(=O)N3CCCC(C(F)(F)F)C3)CC2)cc1C (centres undefined) was read as Tb PYK inh inactive and RE007 growth inh inactive.
Screening O=c1ccc(-c2ccccc2)nn1Cc1ccc(F)cc1 returned Tb PYK inh inactive, RE007 growth inh inactive, Giardia FBPA inh inactive, CHX counter inactive, LmPK inhibitor inactive and Shiga toxin inh inactive.
CCOC(=O)N/N=C/c1cn(CCCOc2ccccc2)c2ccccc12 was read as Tb PYK inh inactive, RE007 growth inh inactive, Giardia FBPA inh inactive, CHX counter 46, LmPK inhibitor inactive and Shiga toxin inh 66.
For CCOc1ccc(OCCn2c(=S)[nH]c3ccccc32)cc1 the results were Tb PYK inh inconclusive, RE007 growth inh inactive, Giardia FBPA inh inactive, CHX counter inactive, LmPK inhibitor inactive and Shiga toxin inh inactive.
For COCc1cc(=O)n2[nH]c(C)cc2n1 the results were Tb PYK inh inactive, RE007 growth inh inactive, Giardia FBPA inh inactive, CHX counter inactive, LmPK inhibitor inactive and Shiga toxin inh inactive.
CCN(C(=O)CSc1nc2ccc([N+](=O)[O-])cc2s1)C1CCS(=O)(=O)C1 (centres undefined) was read as Tb PYK inh inactive, RE007 growth inh inactive, Giardia FBPA inh inactive, CHX counter 13, LmPK inhibitor inactive and Shiga toxin inh inactive.
For COCc1ccc(C(=O)N2CCCC(N(C)CCc3ccc(OC)c(OC)c3)C2)s1 (centres undefined) the results were Tb PYK inh inactive, RE007 growth inh inactive, CHX counter inactive, LmPK inhibitor inactive and Shiga toxin inh inactive.
Screening O=C1C2C3C=CC(C4CC34)C2C(=O)N1/N=C/c1ccc(-c2ccc([N+](=O)[O-])cc2)o1 (centres undefined) returned Tb PYK inh inactive, RE007 growth inh inactive, Giardia FBPA inh inactive, CHX counter inactive, LmPK inhibitor inactive and Shiga toxin inh inactive.
Screening O=C(c1cc(-c2cccs2)on1)N1CCCc2ccccc21 returned Tb PYK inh inactive, RE007 growth inh inactive, Giardia FBPA inh inactive, CHX counter 39, LmPK inhibitor inactive and Shiga toxin inh 73.
COc1ccc(N2C(=NC(=O)C(C)Oc3ccccc3)SC3CS(=O)(=O)CC32)cc1 (centres undefined) was read as Tb PYK inh inactive, RE007 growth inh inactive, CHX counter inactive, LmPK inhibitor inactive and Shiga toxin inh inactive.
O=C(CSc1nc2cc(Cl)ccc2o1)N1CCOCC1 was read as Tb PYK inh inactive, RE007 growth inh inactive, Giardia FBPA inh inactive, CHX counter inactive, LmPK inhibitor inactive and Shiga toxin inh inactive.
CCc1ccc(NC(=O)CSc2ccc(-c3ccco3)nn2)cc1 was read as Tb PYK inh inactive, RE007 growth inh inactive, Giardia FBPA inh inactive, CHX counter 17, LmPK inhibitor inactive and Shiga toxin inh inactive.
Screening COc1ccccc1S(=O)(=O)N1CCNC(=O)C1 returned Tb PYK inh inactive and RE007 growth inh inactive.
CC(C)C[C@H](NC(=O)[C@@H]1Cc2ccccc2CN1)C(=O)Nc1ccc(C(C)C)cc1 was read as Tb PYK inh inactive, RE007 growth inh inactive, CHX counter 23, LmPK inhibitor inactive and Shiga toxin inh inactive.
Cc1cc(NC(=O)c2cccnc2)ccc1NC(=O)c1cc2ccccc2o1 was read as Tb PYK inh inactive, RE007 growth inh inactive, Giardia FBPA inh inactive, CHX counter inactive, LmPK inhibitor inactive and Shiga toxin inh inactive.

Compound activity deposited in PubChem BioAssay by National Center for Advancing Translational Sciences (NCATS).
